Screening data (PubChem BioAssay)
GLP-1R agonist = activates the human GLP-1 receptor. Potency, µM (top dose mostly 45.6 µM), inactives show at the top dose activation, actives largely listed as activators. 0.007% of 380,000 active. P43220. HEK293 GLP-1R CRE-luciferase, luminescence, 4-6 h; cells express a hypersensitive GLP-1R form; note: % of control where 0% means no effect
VP16 counter = inhibits Gal4-VP16 luciferase reporter, ROR gamma counter-screen; 3.5% of 310,000 active; Drosophila S2 Gal4-VP16 UAS-luciferase, luminescence, 20 h; Potency, µM (titrated, usually from 53.6 µM), inactives show at the highest dose activity, negative = inhibition, most hits filed as inhibitors; AID 2546;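 note: Gal4-VP16 expression switched on by copper sulfate through the metallothionein promoter; % is set by controls: 0 for no effect and ±100 for the full control effect; nearly all actives have a fitted effect of over 50% in size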
HEK293 tox = cytotoxicity counter-screen for GLP-1 receptor inverse agonists | HEK293 cAMP-luciferase reporter cells, luminescence, 24 h | Potency, µM (series often up to 38.3 µM), for the others: at the highest dose activity change, negative = inhibition, actives largely listed as inhibitors | 0.13% of 410,000 active | AID 624418;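 note: loss of luciferase light is scored as toxicity; % is set by controls: 0 for no effect and ±100 for the full control effect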
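Step one: seed cells (200 cells/uL, DMEM with 10% Nu serum, 1% pen-strep). Step two: 12-hour incubation at 37 deg C. Step three: pin 23 nL compound, incubate 24 hr. Step four: add luciferase reagent, read luminescence 12 min later.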
RORg inh = blocks mouse ROR gamma transcriptional activity; Drosophila S2 Gal4-RORgamma UAS-luciferase reporter, 20 h; Potency, µM (series often up to 53.6 µM), without a hit: top-dose activity change, negative = inhibition, actives largely listed as inhibitors; 5.4% of 310,000 active; AID 2551; note: % is set by controls: 0 for no effect and ±100 for the full control effect; nearly all actives have a fitted effect of over 60% in size
Target sequence (P51450 whole entry, looked up, the tested form may be a part): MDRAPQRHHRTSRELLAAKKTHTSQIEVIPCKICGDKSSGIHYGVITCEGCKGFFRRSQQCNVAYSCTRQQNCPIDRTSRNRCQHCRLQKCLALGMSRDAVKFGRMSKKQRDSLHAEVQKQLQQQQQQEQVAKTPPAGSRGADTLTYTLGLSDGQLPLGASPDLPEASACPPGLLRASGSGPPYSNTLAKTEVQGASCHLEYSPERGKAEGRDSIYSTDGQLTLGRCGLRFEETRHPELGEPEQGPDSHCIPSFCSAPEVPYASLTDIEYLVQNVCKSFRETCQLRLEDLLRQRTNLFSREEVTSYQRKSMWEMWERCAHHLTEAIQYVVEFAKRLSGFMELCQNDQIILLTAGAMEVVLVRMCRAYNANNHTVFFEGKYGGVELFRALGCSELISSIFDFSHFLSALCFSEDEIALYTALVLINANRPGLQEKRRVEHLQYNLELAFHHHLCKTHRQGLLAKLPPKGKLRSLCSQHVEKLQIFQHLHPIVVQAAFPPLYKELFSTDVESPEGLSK
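A Gal4/UAS one-hybrid system in insect cells: metallothionein-promoter Gal4–ROR gamma fusion plus Photinus luciferase reporter. Copper sulfate 700 uM final, 20 hr ambient incubation, luminescent detection after 10 min with reagent.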
GLP1R inv ag = inverse agonists of human GLP-1 receptor. HEK293 GLP-1R CRE-luciferase, luminescence, 24 h; GLP-1R form is constitutively active. Potency, µM (top dose mostly 38.3 µM), for inactives: at the top dose activity change, negative = inhibition, usual class: inhibitors. 1.6% of 410,000 active; note: % is set by controls: 0 for no effect and ±100 for the full control effect; nearly all actives have a fitted effect of over 55% in size
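Constitutively active GLP-1R drives a cAMP-responsive luciferase in stably transfected HEK293 cells; test compounds are added after overnight (12 h) attachment and left 24 hr, and signal loss in luminescence marks inhibition.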
* marks the source's active call; other numbers are inactive results; u = inconclusive; x = not tested or not shown; ! = not active in a repeat; [ ] = remark or other dose. An excerpt weighted towards active compounds, which were near 5.9% of everything screened. Calls come from the whole dose curve; as a rule, active = well fitted curve in the direction sought with a large enough effect; inconclusive = small, poorly fitted or top-dose-only effect, or another doubt; inactive = no such curve, though single readings can be large; an effect the other way counts as inactive or inconclusive. Potency is the fitted concentration of half-maximal effect.

SMILES | GLP-1R agonist | VP16 counter | HEK293 tox | RORg inh | GLP1R inv ag
CCN(Cc1ccccc1)C(c1ccncc1)c1nnnn1C(C)(C)C (configuration not stated) | -7% | -3% | 1% | -15% | 0%
CCOC(=O)c1ccccc1NC(=O)CSc1nc2ncccc2o1 | x | x | -5% | x | 4%
CCNC(=S)/N=C(/Nc1ccc(OC)cc1)Nc1nc(C)cc(C)n1 | 0% | u | 2% | 1.8µM* | 0%
Cc1ccccc1N=C(NOCc1ccccc1)c1nonc1N | -1% | 10% | -7% | u | 10µM*
O=C1C[C@H](c2ccc3ccccc3c2)N1S(=O)(=O)c1ccccc1[N+](=O)[O-] | x | -4% | x | -3% | x
CCCn1c(NC(=O)C2COc3ccccc3O2)nc2ccccc21 (configuration not stated) | 0% | 1.4µM* | 2% | 1.4µM* | 2%
C=C(C)CCC1(C)NC(=O)N(c2ccccc2)N1 (configuration not stated) | 0% | 0% | u | 2% | 10µM*
Cc1noc(C)c1-c1cc(NCCN2CCOCC2)ncn1 | x | u | x | 0% | x
CCCCN1CN(Cc2ccco2)CNC1=S | 0% | u | -3% | 13µM* | 11%
COc1ccc(-n2c(COc3ccc(C)cc3)nnc2SCC(N)=O)cc1 | 27% | -9% | 4% | 11µM* | 8%
CCN(CC)CCCNC(=O)c1cn(CC)c2ccc(S(=O)(=O)N3CCC(C)CC3)cc2c1=O | -2% | x | -7% | x | -13%
CC(=O)OC(C)C | x | 3% | x | 4% | x
CC(C)Cn1nnnc1S(=O)(=O)CCc1ccccc1 | x | 3% | x | 3% | x
Clc1ccc(Nc2nc(-c3ccccc3)c3ccccc3n2)c(Cl)c1 | x | x | 0% | x | 1%
O=S(=O)(NC1CCc2ccccc21)c1ccccc1 (configuration not stated) | 6% | x | -2% | x | u
Cc1ccc(CN(C(=O)Nc2cccc(Cl)c2)c2ccccn2)cc1 | x | x | -14% | x | u
O=C(O)c1c(-c2ccccc2)oc2ccc(OCc3ccc(Cl)c(Cl)c3)cc12 | x | x | -16% | x | u
CCN(CC)c1ccc(/C=N/NC(=O)c2cccc(S(=O)(=O)Nc3ccccc3OC)c2)c(O)c1 | 10% | 4.5µM* | 87% | 2.5µM* | u
CC(=O)NC(NC(=S)Nc1ccc(C)cc1C)C(Cl)(Cl)Cl (configuration not stated) | 0% | -10% | -2% | -11% | u
O=C(CNC(=S)NC(=O)c1ccc(Cl)cc1)c1ccccc1 | -2% | 13µM* | 14% | 10µM* | 22%
CC(C)C[C@H](NC(=O)[C@H](CO)NC(=O)[C@@H]1CCCN1C(=O)[C@H](Cc1ccc(O)cc1)NC(=O)[C@H](CC(C)C)NC(=O)[C@H](CC(C)C)NC(=O)[C@@H]1CCCN1C(=O)[C@@H](NC(=O)[C@H](CO)NC(=O)[C@H](CO)NC(=O)[C@H](CO)NC(=O)[C@H](CO)NC(=O)[C@@H]1CCCN1C(=O)[C@@H](NC(=O)[C@@H](N)CO)C(C)C)[C@@H](C)O)C(=O)N[C@@H](C)C(=O)N[C@@H](CC(C)C)C(=O)N1CCC[C@H]1C(=O)N[C@@H](C)C(=O)N1CCC[C@H]1C(=O)O | x | -5% | x | 8% | x
Cc1ccc(Sc2cc(C)nc(-c3ccccn3)n2)cc1 | 19% | 3.2µM* | u | 0.35µM* | u
Cc1nc(Nc2ccc(C(=O)O)cc2)sc1-c1ccccc1 | 5% | -9% | -10% | 29% | u
COc1ccc(C(=O)/C=C/Nc2ccccn2)c(OC)c1 | 12% | -21% | 12% | -3% | 5%
Cc1cccc(NC(=S)N(Cc2ccco2)C(C)c2cccs2)c1 (configuration not stated) | -1% | u | -27% | 14µM* | u
SMILES | GLP-1R agonist | VP16 counter | HEK293 tox | RORg inh | GLP1R inv ag
CC/C(=N\NC(=O)c1ccoc1C)c1ccc(C)o1 | 7% | 10% | 5% | 5µM* | 3%
COc1ccc(S(=O)(=O)NCCSCc2cccc(C)c2)cc1Br | 8% | -1% | -1% | 7% | 11µM*
COc1ccc(OC)c(-c2csc(CCn3nc(C)cc3C)n2)c1 | 6% | 4% | 1% | 14µM* | -20%
CC1=NN(C(=O)Cc2ccccc2)C(O)(c2cccnc2)C1 (configuration not stated) | 4% | 7.9µM* | -19% | 6.3µM* | -19%
CC1=C(C(=O)OC2CCCCCC2)C(c2c(F)cccc2Cl)CC(=O)N1 (configuration not stated) | -4% | x | -4% | x | u
CCOC(=O)C1(CCOc2ccccc2)CCN(Cc2cccc(OCCO)c2)CC1 | 0% | 3% | 3% | 1% | u
Cc1nn(C(=O)c2ccco2)c(C)c1Br | -9% | -1% | -3% | 10% | 3%
CCOC(=O)C/C(=N\Nc1ncnc2ccccc12)c1ccccc1 | 23% | 6.3µM* | u | 6.3µM* | -24%
COC(=O)CC1C(C)(C)C(=O)C2CC3=C4CC(=O)OC(c5ccoc5)[C@]4(C)CCC3[C@@]1(C)C2=O (some centres not stated) | x | 0% | x | 7% | x
CC1=CC(=O)c2ccccc2C1=O | 6% | 7.9µM* | -4% | 11µM*! | 17%
Cc1ccc(-c2cc(C(=O)NN=C3CCCC3)c3ccccc3n2)cc1 | 1% | u | -22% | 13µM* | -3%
COc1ccc(N2CCN(CC(=O)Nc3ccc(C)cc3)CC2)cc1 | 9% | 23% | 0% | -5% | u
COc1ccc(NC(=O)c2c(NC(=O)COc3ccc(Cl)cc3)sc3c2CCCCC3)cc1 | x | x | 4% | x | 10%
COc1ccc(-c2csc(N3CCC(c4ccccc4)C3)n2)cc1 (configuration not stated) | -7% | -6% | -5% | 11µM* | 22%
CC1(C(=O)NCc2ccc(F)cc2)Oc2ccccc2NC1=O (configuration not stated) | 0% | 0.32µM* | 14% | -57% | 12%
Cc1ccccc1Cn1c(=O)n(CCC(=O)NCc2ccco2)c(=O)c2sccc21 | x | x | 1% | x | -2%
CC1(C)Cc2c(sc3[nH]c(=S)n(Cc4ccco4)c(=O)c23)CO1 | -2% | 1.4µM* | -1% | 1µM* | -23%
Cc1cccc(N(C(=O)C(F)(F)F)C(C(=O)NC2CCCCC2)c2cccs2)c1 (configuration not stated) | -3% | u | -8% | -18% | 0%
O=C(NCc1ccccc1)/C(=C/c1ccc(OC(F)F)cc1)c1ccccc1 | 0% | u | -1% | u | u
O=C(CSc1nnc(SCc2cccc3ccccc23)s1)N/N=C/c1c[nH]c2ccccc12 | 3% | -7% | -6% | -29% | 5.6µM*
CCOc1ccc(NC(=O)CCCN2C(=S)NC(C)(C)CC2C)cc1 (configuration not stated) | 7% | u | 12% | u | 1%
CCOC(=O)c1ccccc1NC(=O)Cn1ncc2c1-c1ccccc1OC2 | x | x | -2% | x | 18%
